Here are results for 23 compounds from PubChem BioAssay (EPA / NIEHS).

One may read the AC50 as the concentration at which the activity in the assay is half-maximal.

SMILES strings stand for the structures. Activity calls are given as the source filed them. The calls were made as follows: active = hit-call score of the fitted dose curve at least 0.9, where 1 is the maximum; inactive = score below 0.9.

Holding throughout (details): mRNA level, 48 h; actives raise or lower the signal
Read-out in experiment [1]: Bcl-2 (BID) gene, BID (gene 637)
The experiment can be described thus: LTEA_HepaRG_BID: Life Technologies and Expression Analysis (LTEA) Assay for Bcl-2 (BID) gene using HepaRG (AID 2283476). The method, boiled down:
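Gene expression by qRT-PCR in HepaRG cells after 48 h exposure, duplicate wells, eight half-log concentrations topping at 100 uM in 0.5% DMSO. Normalized to ACTB, GAPDH, POLR2A; bidirectional fitting relative to DMSO.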

Read-out in experiment [2]: Cytochrome P450 (CYP24A1), CYP24A1 (gene 1591)
The experiment can be described thus: LTEA_HepaRG_CYP24A1: Life Technologies and Expression Analysis (LTEA) Assay for Cytochrome P450 (CYP24A1) using HepaRG (AID 2283478). The method, boiled down: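 Human liver HepaRG cultures receive each chemical for 48 h across an eight-point half-log series topping at 100 uM in 0.5% DMSO. Induction or suppression of CYP24A1 mRNA is scored relative to vehicle after housekeeping-gene normalization.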

Read-out in experiment [3]: Cytochrome P450 (CYP1A2), CYP1A2 (gene 1544)
The experiment can be described thus: LTEA_HepaRG_CYP1A2: Life Technologies and Expression Analysis (LTEA) Assay for Cytochrome P450 (CYP1A2) using HepaRG (AID 2283479).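 As to AC50: TaqMan qRT-PCR transcript level normalized to ACTB GAPDH and POLR2A.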 The method, boiled down:
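Assesses CYP1A2 mRNA in human HepaRG liver cells after 48 h chemical exposure at up to 100 uM. Values come from qRT-PCR with bidirectional curve fitting relative to DMSO.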

Read-out in experiment [4]: cysteine-aspartic acid protease (CASP8), CASP8 (gene 841)
The experiment is described as follows: LTEA_HepaRG_CASP8: Life Technologies and Expression Analysis (LTEA) Assay for cysteine-aspartic acid protease (CASP8) using HepaRG (AID 2283480). An outline of the steps: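 Differentiated HepaRG cells in serum-free induction medium, 48 h exposure, eight-point half-log series from 100 uM in 0.5% DMSO, duplicates. CASP8 mRNA by qRT-PCR, normalized to ACTB, GAPDH, POLR2A; bidirectional fit versus DMSO.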

Read-out in experiment [5]: Cytochrome P450 (CYP2B6), CYP2B6 (gene 1555)
The experiment can be described thus: LTEA_HepaRG_CYP2B6: Life Technologies and Expression Analysis (LTEA) Assay for Cytochrome P450 (CYP2B6) using HepaRG (AID 2283481). An outline of the steps:
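Using 48 h treatment of HepaRG cells in serum-free induction medium, concentrations spanned half-log steps from 100 uM in 0.5% DMSO vehicle. CYP2B6 mRNA induction or loss is scored by qRT-PCR against DMSO.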

Read-out in experiment [6]: Cytochrome P450 2C19 (Homo sapiens) (UniProt P33261)
The experiment is described as follows: LTEA_HepaRG_CYP2C19: Life Technologies and Expression Analysis (LTEA) Assay for CYP2C19 using HepaRG (AID 2283482). The method, boiled down: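 Human HepaRG liver cells received test chemicals for 48 h (highest 100 uM, half-log dilutions in 0.5% DMSO). CYP2C19 mRNA induction or loss is read by multiplexed qRT-PCR and fitted in both directions versus vehicle.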

Read-out in a further experiment: CYP2C8 (gene 1558)
The experiment is described as follows: LTEA_HepaRG_CYP2C8: Life Technologies and Expression Analysis (LTEA) Assay for CYP2C8 using HepaRG (AID 2283483). An outline of the steps: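 Differentiated HepaRG cells in serum-free induction medium exposed 48 h in duplicate to 8 half-log concentrations from 100 uM in 0.5% DMSO. CYP2C8 mRNA by qRT-PCR normalized to ACTB, GAPDH, POLR2A; bidirectional fit versus DMSO.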

Read-out in the next experiment: CYP2C9 (gene 1559)
The experiment is described as follows: LTEA_HepaRG_CYP2C9: Life Technologies and Expression Analysis (LTEA) Assay for CYP2C9 using HepaRG (AID 2283484). An outline of the steps:
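Differentiated human HepaRG cells in serum-free induction medium were exposed 48 h to chemicals in 8-point half-log series from 100 uM (0.5% DMSO), in duplicate. CYP2C9 mRNA was measured by qRT-PCR, normalized to ACTB/GAPDH/POLR2A, with bidirectional fitting versus DMSO.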

Read-out in another experiment: CYP2E1 (gene 1571)
The experiment is described as follows: LTEA_HepaRG_CYP2E1: Life Technologies and Expression Analysis (LTEA) Assay for CYP2E1 using HepaRG (AID 2283485). The method, boiled down: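 HepaRG cells, plated 48 h, then exposed 48 h in serum-free induction medium to eight half-log concentrations from 100 uM in 0.5% DMSO, duplicate. CYP2E1 mRNA by qRT-PCR, normalized to ACTB/GAPDH/POLR2A; bidirectional fit versus DMSO.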

Chain of Cytochrome P450 2C19 (Homo sapiens) (P33261 whole entry, looked up): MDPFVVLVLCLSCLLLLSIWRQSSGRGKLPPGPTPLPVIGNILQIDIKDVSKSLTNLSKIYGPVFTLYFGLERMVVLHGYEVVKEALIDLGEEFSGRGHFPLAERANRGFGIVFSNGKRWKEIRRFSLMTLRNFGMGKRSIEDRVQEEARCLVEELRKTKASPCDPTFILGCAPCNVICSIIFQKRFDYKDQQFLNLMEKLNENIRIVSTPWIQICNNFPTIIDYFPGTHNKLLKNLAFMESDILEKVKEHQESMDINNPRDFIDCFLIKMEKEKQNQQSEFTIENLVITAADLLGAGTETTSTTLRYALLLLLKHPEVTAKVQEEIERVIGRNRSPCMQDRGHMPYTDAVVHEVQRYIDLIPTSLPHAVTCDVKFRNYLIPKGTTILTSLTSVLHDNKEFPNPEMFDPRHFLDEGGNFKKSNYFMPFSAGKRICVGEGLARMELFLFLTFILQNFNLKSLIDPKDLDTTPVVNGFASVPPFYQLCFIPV

With `CC(CO)OC(C)CO` (centres undefined) (tested in a mixture with another compound), the result in experiment [1], in [2], in experiment [3], in experiment [4], in experiment [5] and in experiment [6] was inactive. Also, the compound was called inactive with CYP2C8 (gene 1558), with CYP2C9 (gene 1559) and in the experiment with CYP2E1 (gene 1571).

On to `C1CCC(SSC2CCCCC2)CC1`, for which the compound was called inactive in [1], in experiment [2], in experiment [3], in experiment [4], in experiment [5] and in experiment [6]. Further, the compound was called inactive with CYP2C8 (gene 1558), in the experiment with CYP2C9 (gene 1559) and in the experiment with CYP2E1 (gene 1571).

On to `CC1=C(/C=C/C(C)=C/C=C/C(C)=C/CO)C(C)(C)CCC1`, for which the call (in experiment [1]; in [2]; in experiment [3]; in [4]; with CYP2C9 (gene 1559)) was inactive. Further, the half-maximal activity concentration (AC50) in [5] was 26.7 µM (active); in [6], 43.5 µM (active); in the experiment with CYP2C8 (gene 1558), 52.2 µM (active); with CYP2E1 (gene 1571) it was 52.2 µM (active).

On to `Cc1oc(-c2ccccc2)nc1CCOc1cccc2c1ccn2CCC(=O)O`, for which the compound was called inactive in experiment [1], in [2] and in experiment [3]. The concentration at half-maximal activity (AC50) in experiment [4] was 50 µM (active); in experiment [5] it was 88.5 µM (active); in experiment [6], 83.4 µM (active); with CYP2C8 (gene 1558), 80.5 µM (active); with CYP2C9 (gene 1559), 77.9 µM (active); with CYP2E1 (gene 1571) it was 62.6 µM (active).

Turning to `O=c1[nH]cc(F)c(=O)[nH]1`, the compound was classed as inactive (in [1]; in experiment [2]; in experiment [4]; in experiment [5]; in experiment [6]; in the experiment with CYP2C8 (gene 1558)). Also, the compound was classed as inactive with CYP2C9 (gene 1559). For the same compound, the AC50 (in experiment [3]; in the experiment with CYP2E1 (gene 1571)) was 51 µM (active) throughout.

With `CN1CCN(Cc2cc(-c3ccc4[nH]c(=O)oc4c3)co2)[C@@H](c2ccc(F)cc2)C1`, the compound was called inactive (in experiment [1]; in experiment [2]; in experiment [4]; in [6]; in the experiment with CYP2C8 (gene 1558)). Moreover, the AC50 was 65.7 µM (active) in experiment [3], 86.7 µM (active) in [5], 88 µM (active) with CYP2C9 (gene 1559) and 50 µM (active) in the experiment with CYP2E1 (gene 1571).

As for `COc1cc(S(=O)(=O)O)c(C)cc1N=Nc1c(O)ccc2cc(S(=O)(=O)O)ccc12`, the compound was classed as inactive in experiment [1], in [2], in [3], in experiment [4], in experiment [5] and in [6]. The compound was classed as inactive in the experiment with CYP2C8 (gene 1558), with CYP2C9 (gene 1559) and in the experiment with CYP2E1 (gene 1571).

As to `Clc1cc(Cl)c(Cl)cc1Cl`, the call in experiment [1], in experiment [2], in experiment [3], in [4], in experiment [5] and in experiment [6] was inactive. The outcome with CYP2C8 (gene 1558), with CYP2C9 (gene 1559) and in the experiment with CYP2E1 (gene 1571) was inactive.

`COc1cc(C=O)ccc1O`: the compound was classed as inactive in [1], in [2], in experiment [3], in experiment [4], in experiment [5] and in experiment [6]. The outcome in the experiment with CYP2C8 (gene 1558), with CYP2C9 (gene 1559) and in the experiment with CYP2E1 (gene 1571) was inactive.

For the compound `O=C(O)Cc1ccccc1Nc1c(Cl)cccc1Cl`, the result (in experiment [1]; in experiment [2]; in experiment [4]; in the experiment with CYP2C8 (gene 1558); in the experiment with CYP2C9 (gene 1559)) was inactive. The figures for the AC50 (in [3]; in experiment [6]; in the experiment with CYP2E1 (gene 1571)) were 2.69 µM (active), 5.86 µM (active) and 11.8 µM (active), respectively.

Take `NC(=O)Cn1c(=O)cc(CCN2CCN(c3nccc4sccc34)CC2)c2ccc(F)cc21`: the compound was classed as inactive in experiment [1], in experiment [2], in experiment [3], in experiment [4], in experiment [5] and in [6]. The compound was classed as inactive with CYP2C8 (gene 1558). The concentration at half-maximal activity (AC50) in the experiment with CYP2C9 (gene 1559) is 78 µM (active); with CYP2E1 (gene 1571), 87.6 µM (active).

As to `CC(=O)OCCOCCOCCOC(C)=O`, the call in experiment [1], in experiment [2], in [3], in experiment [4], in experiment [5] and in experiment [6] was inactive. Further, the compound was called inactive with CYP2C8 (gene 1558), with CYP2C9 (gene 1559) and with CYP2E1 (gene 1571).

`CCCc1cc(=O)[nH]c(=S)[nH]1`: the call (in [1]; in experiment [2]; in [4]; in experiment [5]; in experiment [6]; with CYP2C8 (gene 1558)) was inactive. Moreover, the compound was called inactive with CYP2C9 (gene 1559) and with CYP2E1 (gene 1571). Further, the AC50 in experiment [3] was 23.7 µM (active).

As to `Cc1c(C(=O)O)c(O)cc2c1C(=O)c1c(O)c([C@@H]3O[C@H](CO)[C@@H](O)[C@H](O)[C@H]3O)c(O)c(O)c1C2=O`, the call in [1], in [2], in experiment [3], in experiment [4], in experiment [5] and in experiment [6] was inactive. The outcome with CYP2C8 (gene 1558), with CYP2C9 (gene 1559) and in the experiment with CYP2E1 (gene 1571) was inactive.

For the compound `C[C@]12C=CC(=O)C=C1CC[C@@H]1[C@@H]2C(=O)C[C@@]2(C)[C@H]1CC[C@]2(O)C(=O)CO`, the compound was called inactive in experiment [1] and in experiment [4].

Turning to `CNC(=O)[C@H]1O[C@@H](n2cnc3c(NCc4cc(Cl)ccc4OCc4cc(C)no4)ncnc32)[C@H](O)[C@@H]1N`, the compound was classed as inactive in experiment [1], in experiment [2], in experiment [3], in experiment [4], in experiment [5] and in [6]. Further, the outcome with CYP2C8 (gene 1558), with CYP2C9 (gene 1559) and with CYP2E1 (gene 1571) was inactive.

Turning to `CC=Cc1ccc(O)c(OC)c1`, the result in experiment [1], in [2], in experiment [3], in [4], in experiment [5] and in experiment [6] was inactive. Also, the compound was classed as inactive with CYP2C8 (gene 1558), with CYP2C9 (gene 1559) and with CYP2E1 (gene 1571).

As for `COc1ccc2c(c1)c(CC(=O)O)c(C)n2C(=O)c1ccc(Cl)cc1`, the compound was called inactive in experiment [1], in experiment [2], in [3], in [4], in experiment [5] and in [6]. Besides, the compound was classed as inactive with CYP2C8 (gene 1558) and with CYP2C9 (gene 1559). The AC50 in the experiment with CYP2E1 (gene 1571) is 21.3 µM (active).

As to `Cc1ccc(C)c(C)c1`, the outcome in experiment [1], in experiment [2], in experiment [3], in experiment [4], in [5] and in experiment [6] was inactive. Besides, the result in the experiment with CYP2C8 (gene 1558), with CYP2C9 (gene 1559) and in the experiment with CYP2E1 (gene 1571) was inactive.

Turning to `c1cc(-c2ccncc2)ccn1`, the compound was called inactive (in experiment [1]; in experiment [2]; in experiment [4]; in experiment [5]; in experiment [6]; with CYP2C8 (gene 1558)). Moreover, the compound was called inactive with CYP2C9 (gene 1559) and with CYP2E1 (gene 1571). Moreover, in experiment [3], the AC50 was 50 µM (active).

In the case of `CCCCCCOCCO`, the compound was called inactive in experiment [1], in experiment [2], in experiment [3], in experiment [4], in experiment [5] and in experiment [6]. In addition, the outcome with CYP2C8 (gene 1558), with CYP2C9 (gene 1559) and with CYP2E1 (gene 1571) was inactive.

As to `O=[N+]([O-])C(CO)(CO)CO`, the outcome (in experiment [1]; in experiment [2]; in [4]; in experiment [5]; in experiment [6]; in the experiment with CYP2C8 (gene 1558)) was inactive. Further, the result in the experiment with CYP2C9 (gene 1559) and with CYP2E1 (gene 1571) was inactive. Besides, in experiment [3], the AC50 was 28.6 µM (active).

With `CCCCc1ccc2c(n1)[C@@H](c1ccc(OC)cc1C[C@H](C)C(=O)O)[C@H](C(=O)O)[C@H]2c1ccc2c(c1)OCO2`, the outcome in experiment [1], in experiment [2], in experiment [3], in experiment [4], in experiment [5] and in experiment [6] was inactive. Besides, the compound was classed as inactive with CYP2C8 (gene 1558), with CYP2C9 (gene 1559) and with CYP2E1 (gene 1571).
